This passage reports growth results from PubChem BioAssay (NCI).

Some test systems named below: DU-145 prostate; K-562 leukemia; MALME-3M melanoma; MDA-MB-231 breast; RXF 393 renal; SF-268 CNS; SF-295 CNS; SF-539 CNS; UACC-257 melanoma; M14 melanoma; HCT-15 colon; SNB-75 CNS; SNB-19 CNS; U251 CNS; PC-3 prostate; SK-MEL-5 melanoma; LOX IMVI melanoma; UACC-62 melanoma; SK-MEL-28 melanoma.
Common to all, as to test: NCI-60 one-dose screen, 48 h (100 = growth as untreated, 0 = no growth, -100 = all killed)
What all share (details): 10 µM unless noted

This is part of a sample that, as a whole, favours compounds with a hit. Of some 83,000 tested, about 20% had one in any assay.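 96-well plates, one dose, 48 hours. Percent growth reported; active if below 10.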 Values without a mark were called inactive. Activity calls are given as the source filed them.

Take `O=C1C(N2CCN(c3ccccc3)CC2)=C(Cl)C(=O)c2ncccc21`: the growth is 45.7% in the test on DU-145 prostate; 6.19% (active) in the test with K-562 leukemia; -1.87% (active) in the test with MALME-3M melanoma; 75.3% in the test with MDA-MB-231 breast; 27.8% with RXF 393 renal; 79.4% in the test on SF-268 CNS. Moreover, the growth in the test on SF-295 CNS is 103%; in the test with SF-539 CNS, 81.2%; with UACC-257 melanoma, 55.4%; with M14 melanoma it was 69.6%; with HCT-15 colon, 20.3%; in the test with SNB-75 CNS, 83.7%. Also, the growth in the test with SNB-19 CNS was 81.5%; in the test on U251 CNS, 79.5%; in the test on PC-3 prostate, 71.9%; with SK-MEL-5 melanoma it was 95.1%; with LOX IMVI melanoma, 10.4%.

With `N#Cc1c(-c2cccs2)cc(-c2cnccn2)nc1SCC(=O)N/N=C/c1ccncc1`, the growth with DU-145 prostate was 112%; with K-562 leukemia it was 96.1%; in the test with MALME-3M melanoma it was 120%; in the test with MDA-MB-231 breast, 102%; in the test on RXF 393 renal it was 105%; in the test on SF-268 CNS, 106%. Also, the growth in the test with SF-295 CNS was 99.4%; in the test with SF-539 CNS it was 97.6%; with UACC-257 melanoma, 107%; in the test on M14 melanoma, 110%; in the test with HCT-15 colon it was 106%; in the test with SNB-75 CNS it was 99.3%. Besides, the growth in the test with U251 CNS was 105%; with PC-3 prostate, 96.4%; in the test with SK-MEL-5 melanoma, 101%; in the test with UACC-62 melanoma, 91.4%; in the test on LOX IMVI melanoma, 101%; with SK-MEL-28 melanoma, 112%.

For the compound `COc1ccc(C(C)=C(c2ccc(OCCN(C)C)cc2)c2ccc(OCCN(C)C)cc2)cc1`, the growth in the test on DU-145 prostate was 20%; in the test on K-562 leukemia, -67.4% (active); with MALME-3M melanoma it was -74.4% (active); in the test with MDA-MB-231 breast, -52.2% (active); in the test on RXF 393 renal, -79.1% (active); with SF-268 CNS, -12% (active). The growth in the test on SF-295 CNS was -70.2% (active); with SF-539 CNS, -79.4% (active); with UACC-257 melanoma, -70.4% (active); in the test on M14 melanoma, -85.8% (active); in the test with HCT-15 colon it was -46.1% (active); in the test with SNB-75 CNS, 3.78% (active). For the same compound, the growth is 12.6% in the test on SNB-19 CNS; -64.1% (active) in the test with U251 CNS; 1.05% (active) with PC-3 prostate; -82.6% (active) in the test with SK-MEL-5 melanoma; -66.3% (active) in the test with UACC-62 melanoma; -79.9% (active) in the test on LOX IMVI melanoma. In addition, the growth in the test on SK-MEL-28 melanoma was -88.4% (active).

For `Cc1[nH]c(C(=O)Nc2ccccc2OCc2cccc(C(=O)NC3CCNC3)c2)c(Cl)c1Cl` (stereo not given), the growth was -84.8% (active) in the test with DU-145 prostate; 0.128% (active) with K-562 leukemia; 74.2% with MALME-3M melanoma; -57.8% (active) with MDA-MB-231 breast; 78.8% in the test with RXF 393 renal; 74.8% with SF-268 CNS. Besides, the growth in the test with SF-295 CNS was -85% (active); with SF-539 CNS, -75.6% (active); in the test with UACC-257 melanoma, 103%; in the test on M14 melanoma, 24.1%; in the test with HCT-15 colon, 35.2%; in the test on SNB-75 CNS it was 73.6%. The growth in the test on SNB-19 CNS is 9.65% (active); in the test with U251 CNS, -56.2% (active); in the test on PC-3 prostate, 59.1%; with SK-MEL-5 melanoma, 97.6%; in the test on UACC-62 melanoma it was 75%; in the test on LOX IMVI melanoma, -85.1% (active). For the same compound, the growth with SK-MEL-28 melanoma is -44.4% (active).

For the compound `COC(=O)c1ccc(NC2=C(Cl)C(=O)C(C)=C(C)C2=O)cc1`, the growth in the test with DU-145 prostate is 85.3%; in the test on K-562 leukemia, 4.61% (active); in the test with MALME-3M melanoma, 85%; with MDA-MB-231 breast, 68.9%; in the test with RXF 393 renal, 65.8%; in the test on SF-268 CNS, 87.3%. For the same compound, the growth is 36.6% in the test with SF-295 CNS; 65.9% in the test on SF-539 CNS; 79.5% with UACC-257 melanoma; 45.8% in the test with M14 melanoma; 40% in the test with HCT-15 colon; 64.5% with SNB-75 CNS. Besides, the growth in the test on SNB-19 CNS was 53.5%; in the test on U251 CNS, 59.4%; in the test on PC-3 prostate, 36.6%; in the test on SK-MEL-5 melanoma it was 44.6%; with UACC-62 melanoma it was 5.89% (active); in the test with LOX IMVI melanoma it was 24.7%. Also, the growth in the test on SK-MEL-28 melanoma was 75.9%.

For the compound `CN(C)S(=O)(=O)c1ccc(-c2nc(C(Cl)Cl)nc3cc(-c4ccc(F)cc4)nn23)cc1`, the growth with DU-145 prostate was 5.97% (active); in the test on K-562 leukemia it was 8.44% (active); in the test with MALME-3M melanoma it was -11.5% (active); with MDA-MB-231 breast it was 1.26% (active); in the test on RXF 393 renal, -19.2% (active); with SF-268 CNS it was 19.4%. The growth is 21.8% with SF-295 CNS; 31.7% with SF-539 CNS; 52.4% with UACC-257 melanoma; 1.95% (active) in the test on M14 melanoma; -35.7% (active) in the test with HCT-15 colon; 48.3% in the test on SNB-75 CNS. Moreover, the growth in the test on SNB-19 CNS is 23.5%; in the test with U251 CNS it was 2.76% (active); with PC-3 prostate, 26.7%; in the test with SK-MEL-5 melanoma, 55.1%; with UACC-62 melanoma it was 26%; in the test on SK-MEL-28 melanoma, 27.1%.

As to `C#C[C@]1(O)CC[C@H]2[C@@H]3CC=C4c5sc(N6CCN(C)CC6)nc5CC[C@]4(C)[C@H]3CC[C@@]21C`, the growth in the test on DU-145 prostate was 75.5%; in the test on K-562 leukemia, 0.102% (active); in the test on MALME-3M melanoma, 56.9%; in the test with MDA-MB-231 breast, 62%; in the test on RXF 393 renal, -22.1% (active); in the test on SF-268 CNS it was 52.4%. Further, the growth in the test with SF-295 CNS was -39.8% (active); in the test with SF-539 CNS it was 7.74% (active); with UACC-257 melanoma, 61.5%; in the test with M14 melanoma, -73.4% (active); in the test on HCT-15 colon it was 8.12% (active); in the test with SNB-75 CNS, 75.2%. The growth with SNB-19 CNS is 63.3%; in the test on U251 CNS it was 21.8%; in the test on PC-3 prostate, 22.4%; in the test on SK-MEL-5 melanoma it was 38.5%; in the test with UACC-62 melanoma it was 51.2%; in the test on LOX IMVI melanoma it was 25.6%. In the test with SK-MEL-28 melanoma, the growth is 31%.

On to `c1ccc(-c2cn3c(-c4c[nH]c5ccccc45)csc3n2)cc1`, for which the growth in the test on DU-145 prostate is 94%; in the test on K-562 leukemia, 36.5%; in the test on MALME-3M melanoma it was 69.6%; in the test on MDA-MB-231 breast, 61.7%; in the test on RXF 393 renal it was 83.2%; in the test on SF-268 CNS it was 79.6%. In addition, the growth in the test on SF-295 CNS is 77.6%; with SF-539 CNS, 81.9%; in the test on UACC-257 melanoma, 54.2%; in the test with M14 melanoma, 73%; in the test on HCT-15 colon, 85.6%; in the test on SNB-75 CNS it was 80.9%. The growth in the test with SNB-19 CNS is 59.7%; in the test on U251 CNS it was 61%; in the test on PC-3 prostate it was 43.2%; in the test with SK-MEL-5 melanoma it was 81%; in the test with UACC-62 melanoma, 49.6%; with LOX IMVI melanoma, 83.7%. Further, the growth in the test with SK-MEL-28 melanoma was 71.9%.

On to `O=C(CSc1nc2ccccc2c(=O)n1-c1ccc(Cl)cc1)N/N=C/c1ccc(Oc2ccc(Cl)cc2)cc1`, for which the growth was 13.1% in the test with DU-145 prostate; 23% in the test on K-562 leukemia; -39.4% (active) in the test on MALME-3M melanoma; 30.4% in the test on MDA-MB-231 breast; -43.8% (active) in the test with RXF 393 renal; 55.8% in the test with SF-268 CNS. In addition, the growth in the test on SF-295 CNS was 64.7%; with SF-539 CNS, 69.7%; with UACC-257 melanoma it was 59%; in the test on M14 melanoma it was -39.4% (active); in the test with SNB-75 CNS, 57.9%; in the test with SNB-19 CNS it was 28.5%. Also, the growth with U251 CNS is -20.5% (active); in the test with PC-3 prostate, 0.803% (active); in the test with SK-MEL-5 melanoma it was 10.9%; in the test on UACC-62 melanoma it was 0.427% (active); with LOX IMVI melanoma it was -56.3% (active).
